aSyn yeast inh = alpha-synuclein toxicity inhibition in yeast. Yeast expressing alpha-synuclein, growth rescue, BacTiter-Glo, 24 h. Potency, µM (doses to about 46.1 µM), without a hit: at the highest dose growth rescue (activation), hits mostly activators. 0.14% of 370,000 active. AID 652106; note: % of control where 0% means no effect; nearly all actives have a fitted effect of over 65% in size
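Rescue of yeast growth: cells expressing toxic alpha-synuclein, induced in galactose at OD600 0.02, incubated with compound 24 h at 30 C. ATP luminescence quantified growth; inhibitors of toxicity appear as activators.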
BCR signal inh = chronic active BCR signaling inhibition; ABC-DLBCL IkBa-CBG/CBR reporter, luminescence ratio, 4 h; Potency, µM (top dose mostly 46.1 µM), without a hit: at the highest dose activity change, negative = inhibition, most hits filed as inhibitors; 0.05% of 340,000 active; active = well fitted inhibition curve with a large enough effect in the signal ratio, with a control signal flat, not every such curve was filed as active; inconclusive = small, poorly fitted or top-dose-only effect, or effect the other way, or a change in a side signal; the % refers to the signal ratio;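 note: plate controls were basal doxycycline-induced cells for no effect and cells given 10 µM MG132 for full effect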
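Doxycycline induced both beetle luciferases in TMD8 lymphoma cells; IKK-driven degradation limits the IkappaBalpha-fused green signal, while red luminescence normalises for cell number and nonspecific effects. Compounds tested up to 46 uM, 4 hrs.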
TDP43 rescue = inhibitors of TDP-43 toxicity in yeast | Potency, µM (top dose mostly 46.1 µM), for inactives: at the highest dose growth rescue (activation), usual class: activators | TDP-43 expressing yeast growth rescue, BacTiter-Glo, 24 h | AID 652104 | 1.8% of 410,000 active; note: % of control where 0% means no effect; nearly all actives have a fitted effect of over 50% in size
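In this qHTS, compounds that restore growth of yeast expressing TDP-43 appear as activators. Cells (OD600=0.02, galactose medium, raffinose-pregrown) are incubated with compound 24 hr at 30 deg C and growth is quantified by BacTiter-Glo.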
Abeta rescue = restores growth of yeast expressing A-beta42 peptide | Potency, µM (highest dose often 46.1 µM), hits mostly activators | yeast expressing A-beta42, growth rescue, OD600, 48 h; response scale: 0% DMSO, 100% iron-clioquinol control | 0.063% of 410,000 active | AID 1347071; note: nearly all actives have a fitted effect of over 55% in size
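Growth rescue measured by 600 nm absorbance after 48 h yeast culture at 30 C with compound. Values normalized between DMSO and an equimolar ferric chloride plus clioquinol control.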
uPA surface inh = blocks generation of uPA at the cell surface | cell surface uPA generation assay, qHTS | Potency, µM (top dose mostly 38.3 µM), for inactives: at the top dose activity change, negative = inhibition, most hits filed as inhibitors | 0.31% of 330,000 active; active = well fitted inhibition curve with a large enough effect; inconclusive = small, poorly fitted or top-dose-only effect; inactive = no such curve, though single readings can be large or run the other way; tested in mouse RAW 264.7 cells; note: % is set by controls: 0 for no effect and ±100 for the full control effect; nearly all actives have a fitted effect of over 55% in size
FUS suppressor = suppressors of FUS proteinopathy in yeast. Potency, µM (highest dose often 76.6 µM), most hits filed as activators. S. cerevisiae FUS-expressing, growth rescue, OD600, 24 h. 0.24% of 390,000 active. AID 1347120;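 note: plate controls were DMSO vehicle for no effect and reference control for full effect; nearly all actives have a fitted effect of over 55% in size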
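Steps: raffinose overnight preculture; dilution to OD 0.005 in 2% galactose minimal medium; compound addition (concentration series); 24hr at 30C, 99% humidity; absorbance read at 600 nm.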
* = called active by the depositor; i = inactive; ? = inconclusive; . = no result given; [ ] = dose if it differs, or a comment. A selection: hits, their analogues and other compounds. The true share with any hit is near 2.3%. Unless noted, calls come from the whole dose curve; as a rule, active = well fitted curve in the direction sought with a large enough effect; inconclusive = small, poorly fitted or top-dose-only effect, or another doubt; inactive = no such curve, though single readings can be large; an effect the other way counts as inactive or inconclusive. Potency is the fitted concentration of half-maximal effect.

SMILES | aSyn yeast inh | BCR signal inh | TDP43 rescue | Abeta rescue | uPA surface inh | FUS suppressor
Cn1c(NCC(O)c2ccccc2)nc2c1c(=O)n(Cc1ccc(Cl)c(Cl)c1)c(=O)n2C (stereo unspecified) | -26% | . | -38% | i | -2% | 8.9µM*
O=c1c2c(C(F)(F)F)cc(C(F)(F)F)nc2[nH]n1-c1ccccc1 | -14% | ? | -23% | i | . | i
COc1ccc(CC(=O)NNC(=O)c2ccoc2C)cc1OC | 5% | -5% | -21% | i | . | i
CCOC(=O)Cn1c(CN(Cc2ccccc2)Cc2ccccc2)nc2c1c(=O)n(C)c(=O)n2C | 1% | ? | 22µM* | i | -4% | ?
O=C(COC(=O)/C=C/c1ccc(C(F)(F)F)cc1)NCc1ccco1 | -5% | 1% | 18µM* | i | -3% | i
CS(=O)(=O)N(CC(=O)Nc1ccccc1Sc1ccccc1)c1ccc(F)cc1 | 8% | ? | -11% | i | 0% | i
Cc1ccc2nsnc2c1S(=O)(=O)N1CCN(C(=O)C2CCCO2)CC1 (stereo unspecified) | 22µM* | ? | ? | i | 3% | i
Cc1ccc(NC(=O)COc2ccccc2)cc1Cl | -6% | 5% | ? | i | 2% | i
Cc1ccc(CN(C)C(=O)c2cccc(S(=O)(=O)N3CCc4ccccc4C3)c2)o1 | 2%[1.84 µM] | -10% | 35µM* | i | 8% | i
COc1ccc(C(=O)Nn2c(SCC(=O)NCc3ccco3)nc3ccccc3c2=O)cc1 | 1% | ? | 5% | i | -11% | i
COc1ccccc1/C=C1\NC(=S)N(CC2CCCO2)C1=O (stereo unspecified) | 1% | -7% | 14µM* | i | 5% | i
CC(Oc1ccc(Cl)cc1Cl)C(=O)N(Cc1ccco1)C1CCS(=O)(=O)C1 (stereo unspecified) | -4% | 0% | 11% | i | -3% | i
Cc1ccc(C)c(CNC(=O)c2sc3ncnc(N(C)C4CCCCC4)c3c2C)c1 | . | 9% | 22µM* | i | . | i
CCN(Cc1ccc(Cl)s1)C(=O)c1cccc(OCc2c(C)noc2C)c1 | -1% | -9% | 35µM* | i | -3% | .
Cc1ccc(OCCn2cnc3cc([N+](=O)[O-])ccc3c2=O)cc1 | 7% | -1% | 10µM* | i | 2% | i
COc1cc2c(cc1[N+](=O)[O-])n(C(C)C)c(=O)n2C(C)C | 6% | ? | 18% | i | -27% | i
COc1ccc(C)cc1NC(=O)COC(=O)c1ccc([N+](=O)[O-])o1 | 2% | 4% | 11µM* | i | 0% | i
CCCCN(C)c1c(C)nc2ccc(C(=O)NCc3ccc(OC)cc3)cn12 | 0% | . | 16% | i | . | i
Fc1ccc(C(Nc2ccccn2)c2c[nH]c3ccccc23)cc1 (stereo unspecified) | ? | ? | 20µM* | ? | -22% | i
COc1ccc(S(=O)(=O)Cc2ccc(C(=O)N3CCN(c4cccc(C)c4)C(C)C3)o2)cc1 (stereo unspecified) | 12% | ? | 13% | i | 5.6µM* | ?
CC(=O)c1cc2c(cc1NC(=O)CSc1nc3ccc(C)cc3[nH]1)OCO2 | 8% | ? | 13µM* | i | 5% | i
CCOCCCNC(=O)c1c(N)n(-c2ccc3c(c2)OCO3)c2nc3ccccc3nc12 | -3% | 16% | 18% | i | 6% | i
CCc1ccc(N(C(=O)C(F)(F)F)C(C(=O)NC2CCCCC2)c2ccncc2)cc1 (stereo unspecified) | 5% | -4% | -7% | i | 13% | i
Cc1cccc(/C=C/C(=O)c2ccc([N+](=O)[O-])o2)c1 | -71% | -28% | -93% | i | 7.1µM* | i
O=C(NCCc1ccccc1)c1ccc(Cl)cc1[N+](=O)[O-] | 2% | ? | 11µM* | i | 11% | i
SMILES | aSyn yeast inh | BCR signal inh | TDP43 rescue | Abeta rescue | uPA surface inh | FUS suppressor
Cc1cc(NC(=O)C(C)C)cc(-c2nc3ncccc3o2)c1O | . | . | 6% | i | . | i
CC1=C(C(=O)OC2CCCCCC2)C(c2c(F)cccc2Cl)CC(=O)N1 (stereo unspecified) | . | . | 11µM* | i | . | i
COc1cc(/C=C(\C#N)C(=O)NC2CCCCC2C)ccc1OS(=O)(=O)c1ccc(C)cc1 (stereo unspecified) | 0% | ? | 15% | i | 0% | i
O=C(OCc1ccccc1Cl)c1ccc(-n2cnnc2)cc1 | 12% | ? | 13µM* | i | 3% | i
COc1ccc(C2=NN3C(=O)c4c(ccc(OC)c4OC)C3C2)cc1 (stereo unspecified) | 0% | -4% | 9% | i | -3% | i
Cc1occc1C(=O)n1nnc2ccccc21 | 11% | . | 16µM* | i | -3% | i
Cc1ccc(Nc2ncccc2C(=O)NCc2cccs2)c(C)c1 | . | ? | 11µM* | i | -2% | i
COc1cc(C(=O)N[C@@H](C)C(=O)N2CCC3(CC2)NCCc2[nH]cnc23)cc(OC)c1OC | -7% | -11% | -17% | i | -3% | i
O=C(/C=C/c1ccccc1)NC(=O)c1ccccc1O | -11% | ? | 8% | i | -27% | i
Cc1cc2c(c(C)c1Cl)C(c1ccc3c(c1)OCO3)CC(=O)O2 (stereo unspecified) | 15% | -4% | 22µM* | ? | 7% | ?
CN(C)S(=O)(=O)c1cccc(NC(=O)c2cc3ccccc3o2)c1 | . | ? | 8.9µM* | i | -3% | i
COc1ccc(NC(=S)Nc2cccc([N+](=O)[O-])c2)cc1 | 0% | 16% | ? | i | 2% | i
COc1ccc(Cl)cc1NC(=O)N1CCN(c2ccccc2OC)CC1 | 13% | -8% | 11µM* | i | -9% | ?
N#Cc1cc(Oc2cccc3cccnc23)c(-n2nnc3ccccc32)cc1C#N | -6% | 7.9µM* | -24% | i | . | i
CCOc1cc(C)c(C(C)C)cc1S(=O)(=O)n1ccnc1CC | . | . | 20µM* | i | . | i
Cc1ccc(CCNC(=O)c2c(C)nn(-c3ccc(F)cc3)c2-n2cccc2)cc1 | 8% | . | 22µM* | i | . | i
O=C(c1ccccc1)N1CCN(c2ncnc3sc4c(c23)CCC4)CC1 | 11% | ? | 22µM* | i | 0% | i
COc1c(C)cc(Br)cc1C(=O)Nc1cccc(NC(=O)c2ccco2)c1 | -20% | ? | ? | i | -6% | .
COC(=O)C1=C(C)N(C)C(C)=C(C(=O)OC)C1c1ccccc1C | 1% | -4% | 19% | i | 1% | i
Cc1ccc(F)cc1C(=O)N1CCCC(c2cc(C(=O)Nc3ccccc3Cl)no2)C1 (stereo unspecified) | 26% | . | 35µM* | i | . | ?
S=C(NCc1ccc(Cl)c(Cl)c1)Nc1ccc2c(c1)OCO2 | -2% | ? | 12% | i | 3% | .
Cc1ccc(CCNC(=O)CCCn2c(=O)c3cccn3c3ccc(F)cc32)cc1 | . | . | 35µM* | i | . | i
